This note sets out measurements from PubChem BioAssay (NCI).

The structures appear in SMILES notation. This is part of a sample that, as a whole, favours compounds with a hit. Of some 79,000 tested, about 15% had one in any assay. A number with no mark means an inactive call. Activity calls are given as the source filed them. No stated cut-off is given here; in the data, active means growth inhibition above about 70%; inactive means the rest.

Experiment [1] in a line: NCI Yeast Anticancer Drug Screen. Data for the rad50 strain (AID 155).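 Further: 0% = growth of vehicle-only cultures of the same strain.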 The settings on record: S. cerevisiae rad50 strain growth inhibition, hits give high values. In short, it runs like this: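 Compounds were tested on a yeast strain with an engineered DNA damage repair alteration; the reported value is growth inhibition normalised to vehicle treatment.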
Experiment [2] can be described thus: NCI Yeast Anticancer Drug Screen. Data for the mec2-1 strain (AID 157). The settings on record: S. cerevisiae mec2-1 strain, hits give high values. Summed up:
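Yeast mec2-1 mutant treated with compound. Readout: growth inhibition vs vehicle controls.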

Experiment [3] in a line: NCI Yeast Anticancer Drug Screen. Data for the sgs1 mgt1 strain (AID 161).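 Further: 0% = growth of cultures given vehicle only.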 The settings on record: S. cerevisiae sgs1 mgt1 strain, hits give high values. Summed up:
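Genetically altered yeast, compound exposure, growth inhibition relative to vehicle.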

Experiment [4] is described as follows: NCI Yeast Anticancer Drug Screen. Data for the cln2 rad14 strain (AID 165).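 Further: 0% = growth equal to vehicle treated cultures.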 The settings on record: S. cerevisiae cln2 rad14 strain, hits give high values. Summed up: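 cln2 rad14 yeast strain; compound exposure; growth inhibition read vs vehicle controls.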
A short description of experiment [5]: NCI Yeast Anticancer Drug Screen. Data for the bub3 strain (AID 167). The settings on record: S. cerevisiae bub3 mutant strain, hits give high values. In short, it runs like this: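 Growth of a checkpoint-deficient yeast mutant is measured after compound exposure. Values represent inhibition relative to vehicle.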
A short description of experiment [6]: NCI Yeast Anticancer Drug Screen. Data for the mlh1 rad18 strain (AID 175). The settings on record: S. cerevisiae mlh1 rad18 strain growth inhibition, hits give high values. Summed up: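 Yeast w/ defined DNA-repair lesions; compound exposure; growth vs vehicle controls → % inhibition.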
Where [7] appears, read: at 5.0 µM (retest, dose inferred, filed as 0.5).
Where [8] appears, read: at 50.0 µM (retest, dose inferred, filed as 5.0).

Turning to `COc1cccc2nc3c(C(=O)NCCN(C)C)cccc3cc12`, the growth inhibition in experiment [1] (setting [7]) was 60%; in experiment [1] (setting [8]) it was 94% (active); in experiment [1] (at 50.0 µM), 81.7% (active); in experiment [2] (setting [7]), 15%; in experiment [2] (setting [8]), 43%; in experiment [2] (at 50.0 µM) it was 15.9%. In addition, the growth inhibition is 24% in experiment [3] (setting [7]); 56% in experiment [3] (setting [8]); 10.4% in experiment [3] (at 50.0 µM); 15% in experiment [4] (setting [7]); 49% in experiment [4] (setting [8]); -7.1% in experiment [4] (at 50.0 µM). In addition, the growth inhibition in experiment [5] (setting [7]) was 22%; in experiment [5] (setting [8]), 47%; in experiment [5] (at 50.0 µM), -50.6%; in experiment [6] (setting [7]) it was 24%; in experiment [6] (setting [8]) it was 65%; in experiment [6] (at 50.0 µM), 0.05%.

Take `CC(/C=C/c1cccs1)=N\NC(=S)NCC(C)C`: the growth inhibition was -3% in experiment [1] (setting [7]); 95% (active) in experiment [1] (setting [8]); 95.6% (active) in experiment [1] (at 50.0 µM); 11% in experiment [2] (setting [7]); 96% (active) in experiment [2] (setting [8]); 96.2% (active) in experiment [2] (at 50.0 µM). Also, the growth inhibition in experiment [3] (setting [7]) is 9%; in experiment [3] (setting [8]), -24%; in experiment [3] (at 50.0 µM), 97% (active); in experiment [4] (setting [7]) it was -2%; in experiment [4] (setting [8]), 96% (active); in experiment [4] (at 50.0 µM), 94% (active). The growth inhibition in experiment [5] (setting [7]) is -1%; in experiment [5] (setting [8]) it was 95% (active); in experiment [5] (at 50.0 µM), 96.9% (active); in experiment [6] (setting [7]), 3%; in experiment [6] (setting [8]) it was 96% (active); in experiment [6] (at 50.0 µM), 97% (active).

Consider `ClC1(Cl)C(Cl)(Cl)C12c1ccccc1-c1ccccc12`, for which the growth inhibition in experiment [1] (setting [7]) is 14%; in experiment [1] (setting [8]) it was 94% (active); in experiment [1] (at 50.0 µM), 98.6% (active); in experiment [2] (setting [7]) it was -26%; in experiment [2] (setting [8]) it was 97% (active); in experiment [2] (at 50.0 µM) it was 98.8% (active). For the same compound, the growth inhibition was 15% in experiment [3] (setting [7]); 98% (active) in experiment [3] (setting [8]); 99% (active) in experiment [3] (at 50.0 µM); 2% in experiment [4] (setting [7]); 95% (active) in experiment [4] (setting [8]); 86.8% (active) in experiment [4] (at 50.0 µM). Further, the growth inhibition was 28% in experiment [5] (setting [7]); 95% (active) in experiment [5] (setting [8]); 98% (active) in experiment [5] (at 50.0 µM); 29% in experiment [6] (setting [7]); 96% (active) in experiment [6] (setting [8]); 98.6% (active) in experiment [6] (at 50.0 µM).

In the case of `Cc1cc(NC(=S)SCc2ccc(Cl)cc2)c([N+](=O)[O-])cc1C`, the growth inhibition was 65% in experiment [1] (setting [7]); 95% (active) in experiment [1] (setting [8]); 96% (active) in experiment [1] (at 50.0 µM); 45% in experiment [2] (setting [7]); 97% (active) in experiment [2] (setting [8]); 98.2% (active) in experiment [2] (at 50.0 µM). Also, the growth inhibition is 90% (active) in experiment [3] (setting [7]); 96% (active) in experiment [3] (setting [8]); 97.3% (active) in experiment [3] (at 50.0 µM); 42% in experiment [4] (setting [7]); 92% (active) in experiment [4] (setting [8]); 94.3% (active) in experiment [4] (at 50.0 µM). Also, the growth inhibition was 53% in experiment [5] (setting [7]); 97% (active) in experiment [5] (setting [8]); 96.2% (active) in experiment [5] (at 50.0 µM); 98% (active) in experiment [6] (setting [7]); 96% (active) in experiment [6] (setting [8]); 97.2% (active) in experiment [6] (at 50.0 µM).

As to `O=[N+]([O-])c1ccccc1C(c1ccc2ccccc2c1O)N1CCOCC1` (stereo not given), the growth inhibition in experiment [1] (setting [7]) was 99% (active); in experiment [1] (setting [8]), 95% (active); in experiment [1] (at 50.0 µM) it was 97.5% (active); in experiment [2] (setting [7]) it was 100% (active); in experiment [2] (setting [8]), 97% (active); in experiment [2] (at 50.0 µM) it was 97.8% (active). Further, the growth inhibition in experiment [3] (setting [7]) is 99% (active); in experiment [3] (setting [8]) it was 98% (active); in experiment [3] (at 50.0 µM), 94.8% (active); in experiment [4] (setting [7]) it was 78% (active); in experiment [4] (setting [8]), 96% (active); in experiment [4] (at 50.0 µM) it was 97% (active). Moreover, the growth inhibition is 99% (active) in experiment [5] (setting [7]); 97% (active) in experiment [5] (setting [8]); 95.8% (active) in experiment [5] (at 50.0 µM); 98% (active) in experiment [6] (setting [7]); 97% (active) in experiment [6] (setting [8]); 95.4% (active) in experiment [6] (at 50.0 µM).

Take `C/C(=N\NS(=O)(=O)c1ccc(C)cc1)c1cc2ccccc2n1C`: the growth inhibition is 0% in experiment [1] (setting [7]); 85% (active) in experiment [1] (setting [8]); 74.9% (active) in experiment [1] (at 50.0 µM); -24% in experiment [2] (setting [7]); 65% in experiment [2] (setting [8]); 44.2% in experiment [2] (at 50.0 µM). Moreover, the growth inhibition in experiment [3] (setting [7]) is -17%; in experiment [3] (setting [8]), 82% (active); in experiment [3] (at 50.0 µM), 63.2%; in experiment [4] (setting [7]), -5%; in experiment [4] (setting [8]), 92% (active); in experiment [4] (at 50.0 µM), 78.5% (active). Besides, the growth inhibition in experiment [5] (setting [7]) is 31%; in experiment [5] (setting [8]), 93% (active); in experiment [5] (at 50.0 µM) it was 60.7%; in experiment [6] (setting [7]) it was 3%; in experiment [6] (setting [8]), 86% (active); in experiment [6] (at 50.0 µM) it was 65.2%.

For the compound `O=C(NCCCCCN1CCC2(CCCCC2)CC1)C(c1ccccc1)C1CCCCC1` (stereo not given), the growth inhibition is -1% in experiment [1] (setting [7]); 99% (active) in experiment [1] (setting [8]); 99.6% (active) in experiment [1] (at 50.0 µM); -12% in experiment [2] (setting [7]); 98% (active) in experiment [2] (setting [8]); 99.6% (active) in experiment [2] (at 50.0 µM). Also, the growth inhibition in experiment [3] (setting [7]) is 0%; in experiment [3] (setting [8]), 97% (active); in experiment [3] (at 50.0 µM), 99.7% (active); in experiment [4] (setting [7]), 5%; in experiment [4] (setting [8]), 99% (active); in experiment [4] (at 50.0 µM) it was 99.2% (active). The growth inhibition is -15% in experiment [5] (setting [7]); 100% (active) in experiment [5] (setting [8]); 99.6% (active) in experiment [5] (at 50.0 µM); 0% in experiment [6] (setting [7]); 99% (active) in experiment [6] (setting [8]); 99.7% (active) in experiment [6] (at 50.0 µM).

For the compound `c1ccc2c(c1)oc1cc3c(cc12)CCCN3`, the growth inhibition is 18% in experiment [1] (setting [7]); 97% (active) in experiment [1] (setting [8]); 91.7% (active) in experiment [1] (at 50.0 µM); 19% in experiment [2] (setting [7]); 98% (active) in experiment [2] (setting [8]); 10.3% in experiment [2] (at 50.0 µM). Further, the growth inhibition in experiment [3] (setting [7]) is 7%; in experiment [3] (setting [8]) it was 98% (active); in experiment [3] (at 50.0 µM), 74.7% (active); in experiment [4] (setting [7]), 3%; in experiment [4] (setting [8]), 97% (active); in experiment [4] (at 50.0 µM), 4.4%. Besides, the growth inhibition in experiment [5] (setting [7]) is 19%; in experiment [5] (setting [8]) it was 98% (active); in experiment [5] (at 50.0 µM) it was 77.7% (active); in experiment [6] (setting [7]) it was 18%; in experiment [6] (setting [8]) it was 98% (active); in experiment [6] (at 50.0 µM), 43.5%.

Consider `OC(CCN1CCOCC1)(c1cccc(Cl)c1)C1CCCCC1` (stereo not given), for which the growth inhibition is 3% in experiment [1] (setting [7]); 45% in experiment [1] (setting [8]); 72.1% (active) in experiment [1] (at 50.0 µM); 1% in experiment [2] (setting [7]); 19% in experiment [2] (setting [8]); -0.6% in experiment [2] (at 50.0 µM). Besides, the growth inhibition was 0% in experiment [3] (setting [7]); 73% (active) in experiment [3] (setting [8]); 45.7% in experiment [3] (at 50.0 µM); 2% in experiment [4] (setting [7]); 40% in experiment [4] (setting [8]); -26.9% in experiment [4] (at 50.0 µM). Further, the growth inhibition is 2% in experiment [5] (setting [7]); 68% in experiment [5] (setting [8]); 75.4% (active) in experiment [5] (at 50.0 µM); 2% in experiment [6] (setting [7]); 58% in experiment [6] (setting [8]); 40.8% in experiment [6] (at 50.0 µM).

Consider `O=C1NC(c2ccccc2)(c2cccs2)C(=O)N1C1c2ccccc2Oc2ccccc21` (stereo not given), for which the growth inhibition is 0% in experiment [1] (setting [7]); 87% (active) in experiment [1] (setting [8]); 90.3% (active) in experiment [1] (at 50.0 µM); -11% in experiment [2] (setting [7]); 92% (active) in experiment [2] (setting [8]); 84.7% (active) in experiment [2] (at 50.0 µM). The growth inhibition in experiment [3] (setting [7]) was -18%; in experiment [3] (setting [8]), 92% (active); in experiment [3] (at 50.0 µM), 91% (active); in experiment [4] (setting [7]) it was -7%; in experiment [4] (setting [8]) it was 84% (active); in experiment [4] (at 50.0 µM), 84.2% (active). Besides, the growth inhibition in experiment [5] (setting [7]) is -5%; in experiment [5] (setting [8]) it was 91% (active); in experiment [5] (at 50.0 µM), 86.8% (active); in experiment [6] (setting [7]) it was 21%; in experiment [6] (setting [8]), 87% (active); in experiment [6] (at 50.0 µM) it was 87.4% (active).
